In PubChem BioAssay (Tox21):
A number with no mark means an inactive call. Results filed as inconclusive are left out. Where a call stands in place of a potency, no number is given. Calls of active or inactive are those of the source. Unless noted, calls follow the shape of the full dose curve.

What was measured:
[1] = Nuclear factor erythroid 2-related factor 2/antioxidant responsive element (Nrf2/ARE) small molecule agonists: qHTS cell viability counter screen in human keratinocytes (AID 1919968; active = well fitted curve in the direction sought with a large enough effect in the repeat runs; an effect the other way counts as inactive or inconclusive; also: nearly all actives have a fitted effect of over 55% in size)
Summary of the method: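 In human HaCaT keratinocytes stably expressing an ARE-driven luciferase, compound exposure lasted 23 h at 37 C under 5% CO2. Viable cells are quantified with a protease-based fluorogenic reagent (CellTiter-Fluor) read 1 h after addition.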

[2] = Nuclear factor erythroid 2-related factor 2/antioxidant responsive element (Nrf2/ARE) small molecule agonists: luciferase reporter gene qHTS assay in human keratinocytes (AID 1919969); also: nearly all actives have a fitted effect of over 35% in size; also: potency is read from the fitted curve at half-maximal effect
[3] = molecular target: Gonadotropin-releasing hormone receptor (Homo sapiens) (UniProt P30968); experiment: Human gonadotropin-releasing hormone receptor (GnRHR) small molecule agonists, calcium flux assay in GnRHR-HEK293 cells (AID 1920063); also: nearly all actives have a fitted effect of over 35% in size
Summary of the method: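 Intracellular calcium rise is the read-out: engineered human GnRHR HEK293 cells, dye-loaded, are exposed to DMSO-dissolved compounds and fluorescence at Ex/Em 480/540 is tracked for 3 min.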

[4] = molecular target: KiSS-1 receptor (Homo sapiens) (UniProt Q969F8); experiment: Human kisspeptin (KISS1R) small molecule agonists, calcium flux assay in KISS1R-HEK293 cells (AID 1920064; active = well fitted curve in the direction sought with a large enough effect in the repeat runs; an effect the other way counts as inactive or inconclusive)
Summary of the method: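 Concentration-response testing used 15 concentrations in triplicate on human KISS1R-expressing HEK293 cells. Calcium-dependent fluorescence (Ex/Em 480/540) was followed kinetically for 3 min after compound transfer.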

[5] = G protein-coupled receptor (GPCR) small molecule agonists, calcium flux assay: HEK293 wild type cell line counter screen (AID 1920065)
Summary of the method: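 Fluorescence intensity signals activation. After overnight (18 h) culture and a 1 h calcium dye load at 37 C, compounds are added by pin tool and the plate read at 480/540 nm for 3 min in 1 s steps.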

[6] = p53 small molecule agonists, cell-based qHTS assay with human liver microsomes: qHTS cell viability counter screen (AID 1963579); also: nearly all actives have a fitted effect of over 45% in size
Summary of the method: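 Metabolic activation used human liver microsomes and NADPH, both 0.5 mg/mL final, over 16 hours at 37 C on p53RE-bla cells (4,000/well). Cytotoxicity measured by CellTiter-Glo luminescence, 30 min at room temperature.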

[7] = p53 small molecule agonists, cell-based qHTS assay: qHTS cell viability counter screen (AID 1963581); also: nearly all actives have a fitted effect of over 45% in size
Summary of the method: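 Luminescence from CellTiter-Glo, reflecting ATP content, serves as the cytotoxicity measure; it is taken after the 2 h reporter substrate step in HCT-116 p53RE-bla cells dosed for 16 h at 37 C.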

[8] = molecular target: 5-hydroxytryptamine receptor 2A (Homo sapiens) (UniProt P28223); experiment: 5-hydroxytryptamine receptor 2A (HTR2A) small molecule antagonists, cell-based qHTS assay (AID 1963586); also: nearly all actives have a fitted effect of over 45% in size
Summary of the method: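 CHO cells stably expressing human HTR2A were plated for 18 h at 37 C, then loaded with calcium dye for 1 h. Compounds were preincubated 5 min at room temperature before DOI (4 nM solution) was added. Kinetic fluorescence was read for 3 min.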

[9] = molecular target: 5-hydroxytryptamine receptor 2A (Homo sapiens) (UniProt P28223); experiment: 5-hydroxytryptamine receptor 2A (HTR2A) small molecule agonists, cell-based qHTS assay (AID 1963587); also: nearly all actives have a fitted effect of over 30% in size
Summary of the method: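 HTR2A-CHO cells, plated 18 h at 37 C/5% CO2, dye-loaded 1 h at 37 C; compounds in DMSO added by pin tool (agonist mode). Intracellular calcium flux read as kinetic fluorescence on FDSS over 2 min at 1 s intervals.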

[10] = molecular target: Muscarinic acetylcholine receptor M1 (Homo sapiens) (UniProt P11229); experiment: Cholinergic receptor muscarinic 1 (CHRM1) small molecule antagonists, cell-based qHTS assay (AID 1963588); also: nearly all actives have a fitted effect of over 40% in size
Summary of the method: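 Compounds were tested at 15 concentrations in three independent runs. Dye-loaded CHRM1-CHO cells were exposed 5 min at room temperature before stimulation by acetylcholine added at 50nM. Intracellular calcium was read kinetically on FDSS for 3 min.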

[11] = molecular target: Muscarinic acetylcholine receptor M1 (Homo sapiens) (UniProt P11229); experiment: Cholinergic receptor muscarinic 1 (CHRM1) small molecule agonists, cell-based qHTS assay (AID 1963589); also: nearly all actives have a fitted effect of over 35% in size
Summary of the method: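 Fluorescent calcium dye reports M1 activation in stably transfected CHO cells. Compounds, 15 concentrations, added after 1 h dye loading at 37 C; kinetic reading at 1 sec intervals.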

[12] = cAMP Responsive Elements (CRE) small molecule agonists, cell-based qHTS assay (AID 1963590)
Summary of the method: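 Compound exposure lasted 3 h at 37 C/5% CO2 in CRE-bla HEK 293T cells grown in assay medium with 10% dialyzed FBS and 25 mM HEPES. Reporter signal came from LiveBLAzer B/G FRET substrate, 2 h, room temperature.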

[13] = cAMP Responsive Elements (CRE) small molecule antagonists, cell-based qHTS assay (AID 1963591; active = well fitted inhibition curve with a large enough effect in the signal ratio in the repeat runs, not every such curve was filed as active; the % refers to the signal ratio)
Summary of the method: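 Stimulation used NKH477 at a final 0.25 uM for 3 h in compound-treated CRE-bla HEK293T cells, seeded 18 h beforehand. Reporter activity was measured with LiveBLAzer B/G FRET substrate after 2 h at room temperature.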

[14] = molecular target: Beta-2 adrenergic receptor (Homo sapiens) (UniProt P07550); experiment: Adrenergic beta2 receptor (ADRB2) small molecule antagonists, cell-based qHTS assay (AID 1963592); also: series mostly up to about 92 µM; nearly all actives have a fitted effect of over 50% in size
Summary of the method: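 Assay format: CHO-ADRB2 cells, 18-20hr seeding at 37C/5% CO2, then compound plus 1nM isoproterenol agonist mix for 0.5hr RT. Homogeneous time-resolved fluorescence cAMP detection after 1hr, expressed as 665/615 nm ratio.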

[15] = molecular target: Beta-2 adrenergic receptor (Homo sapiens) (UniProt P07550); experiment: Adrenergic beta2 receptor (ADRB2) small molecule agonists, cell-based qHTS assay (AID 1963593);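 also: CHO cells stably overexpressing human ADRB2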
Summary of the method: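 CHO cells stably over-expressing ADRB2 were plated overnight at 37C, then dosed with compounds plus a stimulation mix containing 100uM IBMX and 25uM Ro-20-1724 for 0.5hr at room temperature. cAMP was measured by HTRF competition, 1hr.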

[16] = molecular target: D(2) dopamine receptor (Homo sapiens) (UniProt P14416); experiment: Dopamine D2 receptor (DRD2) small molecule agonists, cell-based qHTS assay (AID 1963594); also: nearly all actives have a fitted effect of over 35% in size
Summary of the method: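 HEK293 cells stably expressing DRD2 were cultured 24 h at 37 C, then given Ro20-1724 (0.1 mM final) and compounds for 10 min at room temperature. NKH477 (200nM) was then added for 30 min. cAMP was read by HTRF.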

[17] = molecular target: D(2) dopamine receptor (Homo sapiens) (UniProt P14416); experiment: Dopamine D2 receptor (DRD2) small molecule antagonists, cell-based qHTS assay (AID 1963595; active = well fitted inhibition curve with a large enough effect in the signal ratio in the repeat runs, with a control signal flat; the % refers to the signal ratio)
Summary of the method: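 Antagonism was scored as restored cAMP in HEK293-DRD2 cells. These cells were stimulated with 200 nM NKH477 and 12 nM quinpirole for 30 min at room temperature, in the presence of 0.1 mM Ro20-1724.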

[18] = p53 small molecule agonists, cell-based qHTS assay with rat liver microsomes: qHTS cell viability counter screen (AID 1963580); also: nearly all actives have a fitted effect of over 45% in size
Summary of the method: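 Luminescent ATP readout (CellTiter-Glo, 30 min at room temperature) reports viability of p53RE-bla HCT-116 cells after 16 h at 37 C with test compounds under metabolic activation by rat liver microsomes and NADPH at 0.5 mg/mL final each.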

[19] = p53 small molecule agonists, cell-based qHTS assay with rat liver microsomes (AID 1963578)
Summary of the method: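 Metabolic activation by rat liver microsomes and NADPH, each 0.5 mg/mL final, added right after compounds to p53RE-bla reporter cells (4,000/well, plated 5 h earlier). 16 h at 37 C, then LiveBLAzer substrate for 2 h at room temperature in the dark; fluorescence read-out.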

[20] = p53 small molecule agonists, cell-based qHTS assay (AID 1963582; active = well fitted activation curve with a large enough effect in the signal ratio in the repeat runs, not every such curve was filed as active; the % refers to the signal ratio)
Summary of the method: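 After plating, p53RE-bla cells sat 5 h in the incubator; compounds or DMSO vehicle were pinned in; a 16 h incubation at 37 C followed; FRET substrate was added and, 2 h later at RT, fluorescence was measured.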

5-hydroxytryptamine receptor 2A (Homo sapiens), sequence (P28223 whole entry, looked up): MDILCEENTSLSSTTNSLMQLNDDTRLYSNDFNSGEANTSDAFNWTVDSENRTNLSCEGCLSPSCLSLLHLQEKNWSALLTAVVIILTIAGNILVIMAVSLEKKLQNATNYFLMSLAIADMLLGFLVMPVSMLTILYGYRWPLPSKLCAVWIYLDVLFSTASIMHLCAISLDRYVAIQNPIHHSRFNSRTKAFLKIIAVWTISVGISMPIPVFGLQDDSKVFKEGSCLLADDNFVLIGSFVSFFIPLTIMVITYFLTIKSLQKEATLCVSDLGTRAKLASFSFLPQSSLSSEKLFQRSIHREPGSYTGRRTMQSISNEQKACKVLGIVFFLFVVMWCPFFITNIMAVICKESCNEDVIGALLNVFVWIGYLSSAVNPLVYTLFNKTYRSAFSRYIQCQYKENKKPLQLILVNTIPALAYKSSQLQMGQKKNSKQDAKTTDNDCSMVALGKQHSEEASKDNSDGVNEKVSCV
Muscarinic acetylcholine receptor M1 (Homo sapiens), sequence (P11229 whole entry, looked up): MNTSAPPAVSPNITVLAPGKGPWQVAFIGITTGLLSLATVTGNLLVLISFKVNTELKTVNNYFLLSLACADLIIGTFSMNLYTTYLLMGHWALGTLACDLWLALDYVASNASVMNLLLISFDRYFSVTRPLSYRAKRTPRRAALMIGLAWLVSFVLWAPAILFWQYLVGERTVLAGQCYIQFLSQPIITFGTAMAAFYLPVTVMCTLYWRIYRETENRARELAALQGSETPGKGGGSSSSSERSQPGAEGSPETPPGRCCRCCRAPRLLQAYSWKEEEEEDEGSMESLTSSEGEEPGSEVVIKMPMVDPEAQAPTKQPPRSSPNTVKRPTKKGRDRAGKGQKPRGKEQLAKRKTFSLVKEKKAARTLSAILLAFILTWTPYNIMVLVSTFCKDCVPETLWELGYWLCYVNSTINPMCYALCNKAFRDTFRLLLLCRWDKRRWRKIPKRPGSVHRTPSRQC
Beta-2 adrenergic receptor (Homo sapiens), sequence (P07550 whole entry, looked up): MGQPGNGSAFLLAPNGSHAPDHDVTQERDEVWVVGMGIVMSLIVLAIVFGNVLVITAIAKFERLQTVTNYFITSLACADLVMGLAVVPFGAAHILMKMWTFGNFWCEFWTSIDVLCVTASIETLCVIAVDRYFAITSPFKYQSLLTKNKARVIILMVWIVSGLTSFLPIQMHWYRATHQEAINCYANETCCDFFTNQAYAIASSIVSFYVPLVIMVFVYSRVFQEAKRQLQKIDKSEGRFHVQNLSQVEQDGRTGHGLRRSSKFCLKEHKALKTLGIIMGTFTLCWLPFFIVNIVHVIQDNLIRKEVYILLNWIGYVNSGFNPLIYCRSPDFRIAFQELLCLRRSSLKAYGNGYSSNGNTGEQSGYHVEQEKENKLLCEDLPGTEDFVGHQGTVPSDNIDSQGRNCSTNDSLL
D(2) dopamine receptor (Homo sapiens), sequence (P14416 whole entry, looked up): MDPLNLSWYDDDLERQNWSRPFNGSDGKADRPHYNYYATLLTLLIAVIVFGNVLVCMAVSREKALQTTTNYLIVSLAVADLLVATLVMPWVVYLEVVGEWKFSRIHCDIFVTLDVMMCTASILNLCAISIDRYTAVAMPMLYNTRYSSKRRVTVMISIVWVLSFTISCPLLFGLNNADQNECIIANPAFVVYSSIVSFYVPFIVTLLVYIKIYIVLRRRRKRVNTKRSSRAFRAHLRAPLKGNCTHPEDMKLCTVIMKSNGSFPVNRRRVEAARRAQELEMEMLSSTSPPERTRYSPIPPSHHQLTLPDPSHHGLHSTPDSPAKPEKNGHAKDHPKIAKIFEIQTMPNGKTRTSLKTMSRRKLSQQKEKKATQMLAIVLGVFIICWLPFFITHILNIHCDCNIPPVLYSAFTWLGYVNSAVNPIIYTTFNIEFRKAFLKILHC
KiSS-1 receptor (Homo sapiens), sequence (Q969F8 whole entry, looked up): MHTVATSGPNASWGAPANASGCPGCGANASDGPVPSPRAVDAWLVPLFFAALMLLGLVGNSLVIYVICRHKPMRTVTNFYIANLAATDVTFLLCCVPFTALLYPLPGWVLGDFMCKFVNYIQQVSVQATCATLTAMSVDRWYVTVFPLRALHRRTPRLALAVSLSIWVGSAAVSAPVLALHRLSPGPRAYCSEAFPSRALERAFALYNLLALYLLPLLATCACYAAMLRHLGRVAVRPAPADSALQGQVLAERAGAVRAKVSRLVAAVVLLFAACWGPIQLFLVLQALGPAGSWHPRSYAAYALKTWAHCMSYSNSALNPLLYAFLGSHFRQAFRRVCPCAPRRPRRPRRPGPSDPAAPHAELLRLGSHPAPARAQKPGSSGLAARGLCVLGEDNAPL
Gonadotropin-releasing hormone receptor (Homo sapiens), sequence (P30968 whole entry, looked up): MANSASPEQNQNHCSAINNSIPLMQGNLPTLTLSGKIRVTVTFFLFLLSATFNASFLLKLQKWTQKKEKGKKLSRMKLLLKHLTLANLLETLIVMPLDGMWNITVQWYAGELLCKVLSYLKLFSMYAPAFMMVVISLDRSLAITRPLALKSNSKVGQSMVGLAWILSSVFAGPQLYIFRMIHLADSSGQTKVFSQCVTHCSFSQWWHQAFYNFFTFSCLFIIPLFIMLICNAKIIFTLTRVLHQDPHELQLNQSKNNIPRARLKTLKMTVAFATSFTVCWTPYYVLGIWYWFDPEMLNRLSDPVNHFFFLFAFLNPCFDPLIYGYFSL

CC(C)C(=O)OC(=O)C(C)C
Potency [1]: inactive | Potency [2]: inactive | Potency [3]: inactive | Potency [4]: inactive | Potency [5]: inactive | Potency [6]: inactive | Potency [7]: inactive | Potency [8]: inactive | Potency [9]: inactive | Potency [10]: inactive | Potency [11]: inactive | Potency [12]: inactive | Potency [13]: inactive | Potency [14]: inactive | Potency [15]: inactive | Potency [16]: inactive | Potency [17]: inactive

CC1=CC[C@@]23C[C@@H]1C(C)(C)[C@@H]2CC[C@H]3C
Potency [1]: inactive | Potency [2]: inactive | Potency [3]: inactive | Potency [4]: inactive | Potency [5]: inactive | Potency [6]: inactive | Potency [18]: inactive | Potency [8]: inactive | Potency [9]: inactive | Potency [10]: inactive | Potency [11]: inactive | Potency [12]: inactive | Potency [14]: inactive | Potency [16]: inactive

NS(=O)(=O)c1ccc(N2CCCCS2(=O)=O)cc1
Potency [1]: inactive | Potency [2]: inactive | Potency [3]: inactive | Potency [4]: inactive | Potency [5]: inactive | Potency [19]: inactive | Potency [6]: inactive | Potency [18]: inactive | Potency [7]: inactive | Potency [20]: inactive | Potency [8]: inactive | Potency [9]: inactive | Potency [10]: inactive | Potency [11]: inactive | Potency [12]: inactive | Potency [13]: inactive | Potency [14]: inactive | Potency [15]: inactive

Clc1ccc2c(Cl)ccnc2c1
Potency [1]: inactive | Potency [2]: inactive | Potency [3]: inactive | Potency [4]: inactive | Potency [5]: inactive | Potency [6]: inactive | Potency [7]: inactive | Potency [20]: inactive | Potency [8]: inactive | Potency [9]: inactive | Potency [10]: inactive | Potency [11]: inactive | Potency [12]: inactive | Potency [13]: inactive | Potency [14]: inactive | Potency [15]: inactive | Potency [16]: inactive | Potency [17]: inactive

CC(C)COC(=O)c1ccc(N)cc1
Potency [1]: inactive | Potency [2]: inactive | Potency [3]: inactive | Potency [4]: inactive | Potency [5]: inactive | Potency [19]: inactive | Potency [6]: inactive | Potency [18]: inactive | Potency [7]: inactive | Potency [20]: inactive | Potency [8]: inactive | Potency [9]: inactive | Potency [10]: inactive | Potency [11]: inactive | Potency [12]: inactive | Potency [13]: inactive | Potency [14]: inactive | Potency [15]: inactive | Potency [16]: inactive | Potency [17]: inactive

Cc1oc(C)c(C(=O)Nc2ccccc2)c1C
Potency [1]: inactive | Potency [2]: inactive | Potency [3]: inactive | Potency [4]: inactive | Potency [5]: inactive | Potency [19]: inactive | Potency [6]: inactive | Potency [18]: inactive | Potency [7]: inactive | Potency [20]: inactive | Potency [8]: inactive | Potency [9]: inactive | Potency [10]: inactive | Potency [11]: inactive | Potency [12]: inactive | Potency [13]: inactive | Potency [14]: inactive | Potency [15]: inactive | Potency [16]: inactive | Potency [17]: inactive

CNC(=O)Nc1ccc(Cl)c(Cl)c1
Potency [1]: inactive | Potency [2]: inactive | Potency [3]: inactive | Potency [4]: inactive | Potency [5]: inactive | Potency [6]: inactive | Potency [18]: inactive | Potency [7]: inactive | Potency [20]: inactive | Potency [9]: inactive | Potency [10]: inactive | Potency [11]: inactive | Potency [12]: inactive | Potency [13]: inactive | Potency [14]: inactive | Potency [15]: inactive | Potency [16]: inactive | Potency [17]: inactive

CCCCC(CC)C(=O)OCCOCCOCCOC(=O)C(CC)CCCC (centres undefined)
Potency [1]: inactive | Potency [2]: 68.6 µM (active) | Potency [3]: inactive | Potency [4]: inactive | Potency [5]: inactive | Potency [6]: inactive | Potency [18]: inactive | Potency [7]: inactive | Potency [20]: inactive | Potency [9]: inactive | Potency [10]: inactive | Potency [11]: inactive | Potency [12]: inactive | Potency [14]: inactive | Potency [15]: inactive | Potency [16]: inactive | Potency [17]: inactive

FC(F)(F)C(F)(F)C(F)(F)C(F)(F)C(F)(F)C(F)(F)CCI
Potency [1]: inactive | Potency [2]: inactive | Potency [3]: inactive | Potency [4]: inactive | Potency [5]: inactive | Potency [19]: inactive | Potency [6]: inactive | Potency [18]: inactive | Potency [7]: inactive | Potency [20]: inactive | Potency [8]: inactive | Potency [9]: inactive | Potency [10]: inactive | Potency [11]: inactive | Potency [12]: inactive | Potency [13]: inactive | Potency [14]: inactive | Potency [15]: inactive | Potency [16]: inactive | Potency [17]: inactive

N[C@H](C(=O)O)c1ccc(O)cc1
activity change, negative = cytotoxicity [1]: 7.62% [at 19 µM] | activity, positive = activation [2]: 16.5% [at 19 µM] | activity change [3]: -1.58% [at 11.8 µM, hits give high values] | activation [4]: 3.74% [at 15.8 µM] | activation [5]: 0.205% [at 11.8 µM] | activity change, negative = cytotoxicity [6]: 0.34% [at 13.5 µM] | activity change, negative = cytotoxicity [7]: -1.01% [at 13.5 µM] | activation [20]: -1.96% [at 13.5 µM] | activity, negative = inhibition [8]: 57.4% [at 12.7 µM] | activation [9]: -0.912% [at 15.9 µM] | activity, negative = inhibition [10]: 8.36% [at 12.6 µM] | activation [11]: 0.717% [at 15.8 µM] | activity change, negative = inhibition [13]: 0.811% [at 18.9 µM] | activity change, negative = inhibition [14]: -0.335% [at 19 µM] | activation [15]: 19.3% [at 19 µM] | activation [16]: -12.3% [at 19 µM]

IC(I)I
Potency [1]: inactive | Potency [2]: inactive | Potency [3]: inactive | Potency [4]: inactive | Potency [5]: inactive | Potency [6]: inactive | Potency [18]: inactive | Potency [7]: inactive | Potency [8]: inactive | Potency [9]: inactive | Potency [10]: inactive | Potency [11]: inactive | Potency [12]: inactive | Potency [13]: inactive | Potency [14]: inactive | Potency [16]: inactive
